Measurements published in the supplement of paper PMC3484114.
± gives the standard deviation.

What follows are compounds tested on OVCAR-3-derived ovarian cancer stem-like cells (spheroids) (assay: cell growth relative to untreated control; higher = more growth (less inhibition)). Conditions: 2.29 µM; 96 h.
Method in brief: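 Percent growth was calculated against untreated wells once blanks were subtracted and Grubbs outliers removed. The cells were OVCAR-3 spheroid-derived stem-like cells, trypsinized and plated at 50,000 cells/mL in stem cell medium on ultra-low attachment 96-well plates for a 24 h preincubation. They were then exposed to compounds at 2.29 uM for 96 h at 37°C, 5% CO2, in 4 replicate wells, and viability was measured by TOX8 resazurin fluorescence (ex 560/em 590 nm) after 4 h.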

In order of rising cell growth:
1. NC(=Nc1nc(-c2ccccn2)cc2ccccc12)c1ccccn1  9.1 ± 2.3%
2. CC1(C)C(O)OC(O)C1(C)C (centres undefined)  9.3 ± 2%
3. CC(=O)Oc1ccc(C(c2ccc(OC(C)=O)cc2)c2ccccn2)cc1  20.8 ± 5.2%
4. CCC1=C(C[C@H]2NCCc3cc(OC)c(OC)cc32)C[C@H]2c3cc(OC)c(OC)cc3CCN2C1  21.1 ± 7.4%
5. C(=N\NC1=NCCN1)/c1c2ccccc2c(/C=N/NC2=NCCN2)c2ccccc12  21.4 ± 5.8%
6. COc1cc2cc3c4cc(OC)c(OC)cc4cc[n+]3c(C)c2cc1OC.O=C(O)CS(=O)(=O)[O-]  53.7 ± 9.7%
7. CCNC(=O)OCc1c(COC(=O)NCC)c(-c2ccc(Cl)c(Cl)c2)n2c1CCC2  74.1 ± 12%
8. CCOC(=O)CCn1ncc(Cl)c(Cl)c1=O  74.8 ± 21%
9. Nc1ccn([C@@H]2O[C@H](CO)[C@@H](O)[C@@H]2O)c(=O)n1  76.6 ± 11%
10. O=C(CCc1ccccc1)On1nnc2ccccc2c1=O  79 ± 18%
11. CON(C)C(=O)C1CCCO1 (centres undefined)  79.4 ± 11%
12. CCOC(=O)Cc1cc(=O)oc2cc(O)ccc12  80.4 ± 11%
13. Cc1ccccc1NC(=O)/C=N/O  81 ± 7.2%
14. CC(=O)N(C)c1ccc(Nc2cc(C)[nH]c3ccc4ncnc4c23)cc1  81.9 ± 23%
15. Cc1ccc(NC(=O)c2cccc([N+](=O)[O-])c2O)c([N+](=O)[O-])c1  86.3 ± 17%
16. CC(C)(C)c1ccc(OC2CCO2)cc1 (centres undefined)  89.3 ± 19%
17. Cc1cc(C)c(NC(=O)/C=C/c2ccccc2)c(C)c1  89.7 ± 13%
18. C=C1C(=O)O[C@@H]2/C=C(/C)C(=O)C[C@H]3OC(C)(C)O[C@]3(C)C[C@@H](OC(=O)/C(C)=C\C)[C@@H]12  90.5 ± 31%
19. COc1cc(/C=C2\S/C(=N/Nc3nc(-c4ccc(Br)cc4)cs3)NC2=O)cc(OC)c1OC  91.9 ± 19%
20. Cc1cn(C2CC(O)C(CO)O2)c(=O)[nH]c1=O (centres undefined)  92.3 ± 10%
21. O=S(=O)(O)c1cc(N=Nc2cc(S(=O)(=O)O)c3cccnc3c2O)ccc1/C=C/c1ccc(N=Nc2cc(S(=O)(=O)O)c3cccnc3c2O)cc1S(=O)(=O)O  93.7 ± 14%
22. COc1ccc2cccc(C(=N)c3ccc(C)c4c3CCC4)c2c1  95.3 ± 25%
23. COC(=O)C1=CC(=O)C(C(=O)Nc2ccc(OC)cc2)C(c2ccccc2)O1 (centres undefined)  96.3 ± 45%
24. CC(=O)/C(C)=N/NC(=O)c1ccccc1O  98.3 ± 20%
25. O=[N+]([O-])c1cc(-c2nc(=S)[nH][nH]2)ccc1O  98.5 ± 14%
26. Clc1cc2nc[nH]c2cc1Cl  102 ± 31%
27. CC(=O)C(N1CCCCC1)C(O)(C(F)(F)F)C(F)(F)F (centres undefined)  107 ± 38%
28. CC(C)=CCC1=C(O)c2ccccc2C(=O)C1=O  109 ± 28%
29. C[CH2][Ge]([CH2]C)([CH2]C)[O]C(=O)CCC(=O)[O][Ge]([CH2]C)([CH2]C)[CH2]C  110 ± 7.5%
30. O=C1C=CC(CC(=O)c2ccc3ccccc3c2)O1 (centres undefined)  112 ± 18%
31. CN(C)CCCN1c2ccccc2Sc2ccc3ccccc3c21  117 ± 58%
32. CCN(CC)CCOc1ccc(C(O)(Cc2ccc(OC)cc2)c2ccccc2)cc1 (centres undefined)  118 ± 40%
33. CN1CCC23c4ccccc4NC1C21CCN(C)C3Nc2ccccc21  118 ± 10%
34. O=C(CC(=O)c1ccccc1)CC(O)(c1ccccc1)c1ccccc1  124 ± 18%
35. CC(=O)O[C@]1(C(C)=O)CC[C@H]2[C@@H]3C[C@H](C)C4=CC(=O)C=C[C@]4(C)[C@@]3(F)[C@@H](O)C[C@@]21C  130 ± 81%
36. Cn1cnc([N+](=O)[O-])c1Sc1nnc(-c2cccnc2)n1C  151 ± 61%
37. Clc1ccc(-c2c(C3=NCCCN3)nnn2-c2ccc(Cl)cc2)cc1  156 ± 57%
38. CN(C)/N=N/c1nc[nH]c1C(N)=O  164 ± 14%
39. Cc1c2c(cc3c1[nH]c1ccccc13)C=NCC2  227 ± 75%
